# Results filed as inconclusive are left out. A call without a number means that no potency is given here. Calls of active or inactive are those of the source. The call rests on the fitted dose curve; tested in HEK293 reporter line.
# Experiment: qHTS for Inhibitors of the Functional Ribonucleoprotein Complex (vRNP) of Lassa (LASV) Arenavirus: LASV Primary Screen - GLuc reporter signal (AID 1347082); further: nearly all actives have a fitted effect of over 60% in size
# Conditions: LASV minigenome vRNP, Gaussia luciferase reporter; series mostly up to 57.5 µM
# Potency means the concentration at half of the fitted maximal effect.
row,Compound,Potency
1,N#Cc1ccc(COC[C@H]2O[C@@H](n3c(NCc4ccc(Cl)c(Cl)c4)nc4c(N)ncnc43)[C@@H](O)[C@@H]2O)cc1,inactive
2,COc1c(Cl)cc2c([nH]c3cnccc32)c1NC(=O)c1cccnc1C,inactive
3,NC(=O)c1c(OCc2c(F)cc(Br)cc2F)nsc1NC(=O)NCCCCN1CCCC1,inactive
4,O=C(c1cc(Cc2n[nH]c(=O)c3ccccc23)ccc1F)N1CCN(C(=O)C2CC2)CC1,inactive
5,O=S(=O)(N=Cc1c(O)ccc2ccccc12)c1cccs1,inactive
6,CNCc1ccc(-c2[nH]c3cc(F)cc4c3c2CCNC4=O)cc1,inactive
7,CC(C)(C)c1cc(NC(=O)Nc2ccc(-c3cn4c(n3)sc3cc(OCCN5CCOCC5)ccc34)cc2)no1,inactive
8,C=C[C@@H]1CN2CCC1C[C@H]2[C@H](O)c1ccnc2ccccc12 (stereo not given in full),inactive
9,CS(=O)(=O)c1ccc(C(=O)Nc2ccc(Cl)c(-c3ccccn3)c2)c(Cl)c1,inactive
10,Cc1ccc(F)c(NC(=O)Nc2ccc(-c3cccc4[nH]nc(N)c34)cc2)c1,inactive
11,CNC(=O)c1cc(Oc2ccc(NC(=O)Nc3ccc(Cl)c(C(F)(F)F)c3)c(F)c2)ccn1,inactive
12,Cc1cccc(-c2[nH]ncc2-c2ccc3ncccc3n2)n1,inactive
13,CN1C(=O)c2ccccc2C1=O,inactive
14,COCCNCCCn1c(C(=O)CF)c(-c2ccc(C)cc2)c2c(N)ncnc21,inactive
15,O=C(Nc1ccc(F)c(C(F)(F)F)c1)Nc1nnc(-c2ccncc2)s1,inactive
16,Fc1cc(-c2cccc3ncc(-c4cnn(C5CCNCC5)c4)nc23)cc(F)c1CN1CCOCC1,24.3 µM (active)
17,CCOc1ccn(-c2ccc(F)cc2)c(=O)c1C(=O)Nc1ccc(Oc2ccnc(N)c2Cl)c(F)c1,inactive
18,CCN(CC)c1ccc(C(=C2C=CC(=[N+](CC)CC)C=C2)c2cc(S(=O)(=O)O)ccc2S(=O)(=O)[O-])cc1,inactive

row,Compound,Potency
1,CN1CCN(CCOc2cc(OC3CCOCC3)c3c(Nc4c(Cl)ccc5c4OCO5)ncnc3c2)CC1,inactive
2,COCC(=O)NCC=Cc1ccc2ncnc(Nc3ccc(Oc4ccc(C)nc4)c(C)c3)c2c1,43.2 µM (active)
3,O=c1cc(N2CCOCC2)oc2c(-c3cccc4c3sc3ccccc34)cccc12,inactive
4,CNc1nccc(-c2cccnc2Oc2cc(C(=O)Nc3cccc(C(F)(F)F)c3)ccc2C)n1,inactive
5,COc1cc2nccc(Oc3ccc(NC(=O)Nc4cc(C)on4)c(Cl)c3)c2cc1OC,34.3 µM (active)
6,COc1cc2c(cc1OC)[C@@H]1C(=O)c3ccc4c(c3O[C@@H]1CO2)C=CC(C)(C)O4,0.153 µM (active)
7,Cn1c(NCCN(CCO)CCCc2ccc([N+](=O)[O-])cc2)cc(=O)n(C)c1=O,inactive
8,CC(C)Oc1cc(Nc2nc(N[C@@H](C)c3ccc(F)cn3)ncc2Cl)[nH]n1,inactive
9,COC[C@H]1OC(=O)c2coc3c2[C@@]1(C)C1=C(C3=O)[C@@H]2CC[C@H](O)[C@@]2(C)C[C@@H]1OC(C)=O,inactive
10,CC(=O)Nc1sc2c(c1-c1nc3ccccc3s1)CNC2,inactive
11,CC(C)(N)C(=O)N[C@H](COCc1ccccc1)C(=O)N1CCC2(CC1)CN(S(C)(=O)=O)c1ccccc12,inactive
12,CC(C)OC(=O)C1=CN(C(=O)c2ccc(F)c(F)c2)CC(C)(C)c2c1[nH]c1ccccc21,inactive
13,Cc1ccnc(NS(=O)(=O)c2ccc(NC(=O)Nc3ccc(S(=O)(=O)Nc4nccc(C)n4)cc3)cc2)n1,inactive
14,Cc1cnc(Nc2ccc(OCCN3CCCC3)cc2)nc1Nc1cccc(S(=O)(=O)NC(C)(C)C)c1,inactive
15,O=c1[nH]nc(Sc2ncc([N+](=O)[O-])s2)n1-c1ccc2c(c1)OCCO2,inactive
16,O=C(C1CC1)N1CC[C@@H](Cn2c(-c3ccc(-c4ccc5occc5c4)cc3)nc3cnccc32)C1,inactive
17,N#Cc1ccc(NC(=O)Nc2ccccc2Br)c2n[nH]nc12,inactive

# Experiment: qHTS for Inhibitors of the Functional Ribonucleoprotein Complex (vRNP) of Lassa (LASV) Arenavirus: Viability assay - alamar blue signal for LASV Primary Screen (AID 1347083); further: nearly all actives have a fitted effect of over 80% in size
# Conditions: cell viability, alamar blue fluorescence (LASV minigenome counter-screen); series mostly up to 57.5 µM
row,Compound,Potency
1,C#Cc1cccc(Nc2ncnc3cc(OC)c(OCCCCCCC(=O)NO)cc23)c1,3.43 µM (active)
2,CC[C@H](Nc1ncnc2nc[nH]c12)c1nc2cccc(F)c2c(=O)n1-c1ccccc1,24.3 µM (active)
3,CN1CCN(c2cc(C(=O)Nc3ccc4c(c3)-c3c(c(C(N)=O)nn3-c3ccc(F)cc3)CC4)c(Cl)cn2)CC1,2.73 µM (active)
4,COc1cc2c(cc1OC)[C@@H]1C(=O)c3ccc4c(c3O[C@@H]1CO2)C=CC(C)(C)O4,1.93 µM (active)
5,CC(=O)Nc1sc2c(c1-c1nc3ccccc3s1)CNC2,0.0054 µM (active)
6,CCOc1cc(C(=O)Nc2ccc(Cl)c(-c3nc4ccccc4[nH]3)c2)cc(OCC)c1OCC,17.2 µM (active)
7,Cn1c(=O)c(F)c(Nc2ccc(I)cc2F)c2c(=O)n(C[C@@H](O)CO)cnc21,4.85 µM (active)

# Experiment: qHTS for Inhibitors of the Functional Ribonucleoprotein Complex (vRNP) of Lymphocytic Choriomeningitis Arenaviruses (LCMV): Viability assay - alamar blue signal for LCMV Primary Screen (AID 1347085); further: nearly all actives have a fitted effect of over 80% in size
# Conditions: alamar blue viability counter-screen, LCMV vRNP screen cells; series mostly up to 57.5 µM
row,Compound,Potency
1,NC(=O)c1c(OCc2c(F)cc(Br)cc2F)nsc1NC(=O)NCCCCN1CCCC1,inactive
2,O=C(c1cc(Cc2n[nH]c(=O)c3ccccc23)ccc1F)N1CCN(C(=O)C2CC2)CC1,inactive
3,CNCc1ccc(-c2[nH]c3cc(F)cc4c3c2CCNC4=O)cc1,inactive
4,CC(C)(C)c1cc(NC(=O)Nc2ccc(-c3cn4c(n3)sc3cc(OCCN5CCOCC5)ccc34)cc2)no1,inactive
5,C=C[C@@H]1CN2CCC1C[C@H]2[C@H](O)c1ccnc2ccccc12 (stereo not given in full),inactive
6,CS(=O)(=O)c1ccc(C(=O)Nc2ccc(Cl)c(-c3ccccn3)c2)c(Cl)c1,inactive
7,Cc1ccc(F)c(NC(=O)Nc2ccc(-c3cccc4[nH]nc(N)c34)cc2)c1,inactive
8,Cc1cccc(-c2[nH]ncc2-c2ccc3ncccc3n2)n1,inactive
9,CN1C(=O)c2ccccc2C1=O,inactive
10,COCCNCCCn1c(C(=O)CF)c(-c2ccc(C)cc2)c2c(N)ncnc21,inactive
11,O=C(Nc1ccc(F)c(C(F)(F)F)c1)Nc1nnc(-c2ccncc2)s1,13.7 µM (active)
12,CCOc1ccn(-c2ccc(F)cc2)c(=O)c1C(=O)Nc1ccc(Oc2ccnc(N)c2Cl)c(F)c1,inactive
13,COCC(=O)NCC=Cc1ccc2ncnc(Nc3ccc(Oc4ccc(C)nc4)c(C)c3)c2c1,inactive
14,O=c1cc(N2CCOCC2)oc2c(-c3cccc4c3sc3ccccc34)cccc12,inactive
15,CNc1nccc(-c2cccnc2Oc2cc(C(=O)Nc3cccc(C(F)(F)F)c3)ccc2C)n1,inactive
16,COc1cc2nccc(Oc3ccc(NC(=O)Nc4cc(C)on4)c(Cl)c3)c2cc1OC,17.2 µM (active)
17,Cn1c(NCCN(CCO)CCCc2ccc([N+](=O)[O-])cc2)cc(=O)n(C)c1=O,inactive
18,CC(C)Oc1cc(Nc2nc(N[C@@H](C)c3ccc(F)cn3)ncc2Cl)[nH]n1,inactive
19,CC(C)(N)C(=O)N[C@H](COCc1ccccc1)C(=O)N1CCC2(CC1)CN(S(C)(=O)=O)c1ccccc12,inactive
20,Cc1ccnc(NS(=O)(=O)c2ccc(NC(=O)Nc3ccc(S(=O)(=O)Nc4nccc(C)n4)cc3)cc2)n1,0.685 µM (active)
21,Cc1cnc(Nc2ccc(OCCN3CCCC3)cc2)nc1Nc1cccc(S(=O)(=O)NC(C)(C)C)c1,inactive
22,O=C(C1CC1)N1CC[C@@H](Cn2c(-c3ccc(-c4ccc5occc5c4)cc3)nc3cnccc32)C1,10.9 µM (active)
23,N#Cc1ccc(NC(=O)Nc2ccccc2Br)c2n[nH]nc12,inactive
